From the supplement of paper PMC9262897, “Low-cost anti-mycobacterial drug discovery using engineered E. coli” (Nature Communications, 2022) come the findings set out here.

SMILES strings stand for the structures. Counter-ions that a name gives are not always drawn. ± gives the standard deviation of the averaged measurements.

What all share (experiment): growth (OD600 after 10 h); higher = more growth (less inhibition)
Assay [1] has as its system E. coli TESEC Alr+ wild-type control. Conditions: compound 0.1 mM; raw OD600 reference: median of DMSO wells 0.241, cell-free background 0.041. How it is done:
(§1)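 TESEC Mtb Alr E. coli, or the Alr+ wild-type control, in 384-well plates with Prestwick library compounds at 0.1 mM and 1% DMSO, across arabinose induction levels of 1E3 to 1E7 nM. Growth is read as OD600 after 10 h at 37 °C in triplicate biological replicates.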

For assay [2], the system named is E. coli TESEC Mtb Alr. The following applies: compound 0.1 mM. How it is done: as §1
Assay [3] relates to E. coli TESEC Mtb Asd. Conditions: compound 0.1 mM. How it is done:
(§2)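 TESEC E. coli strains in which the native enzyme is deleted and replaced by arabinose-inducible Mtb Asd, DapB, CysH or TrpD, each grown in its selective medium. Strains were screened against the Prestwick library at 0.1 mM and 1% DMSO in 384-well format at low and high arabinose induction. Growth is read as OD600 after 10 h in triplicate.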

The subject of assay [4] is E. coli TESEC Mtb Alr. The following applies: compound 0.1 mM. The procedure:
(§3)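 TESEC Mtb Alr E. coli (ΔaraC ΔtolC ΔentC Δalr ΔdadX, arabinose-inducible Mtb Alr) or the Alr+ wild-type control strain, grown in defined M9-fructose medium without D-alanine in 96-well plates with Prestwick library compounds at 0.1 mM and 1% DMSO. Low Alr induction is 0.1 µM arabinose and high induction is 10 mM arabinose.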
The source holds these as a separate data set.

Assay [5] has as its system E. coli TESEC Alr+ wild-type control. The following applies: compound 0.1 mM; raw OD600 reference: median of DMSO wells 0.49, cell-free background 0.052. How it is done:
as §3

In assay [6] the test system is E. coli TESEC Mtb DapB. Conditions: compound 0.1 mM. How it is done: as §2
The mark [7] stands for this setting: arabinose 1000 nM, raw OD600 reference: median of DMSO wells 0.294, cell-free background 0.041.
The mark [8] stands for this setting: arabinose 10000 nM, raw OD600 reference: median of DMSO wells 0.264, cell-free background 0.041.
Setting [9] is: arabinose 100000 nM, raw OD600 reference: median of DMSO wells 0.201, cell-free background 0.041.
Setting [10] is: arabinose 1000000 nM, raw OD600 reference: median of DMSO wells 0.193, cell-free background 0.041.
Setting [11] is: arabinose 10000000 nM, raw OD600 reference: median of DMSO wells 0.146, cell-free background 0.041.
Where [12] appears, read: arabinose induction (level): High, raw OD600 reference: median of DMSO wells 0.331, cell-free background 0.041.
Setting [13] is: arabinose induction (level): Low, raw OD600 reference: median of DMSO wells 0.417, cell-free background 0.041.
Where [14] appears, read: arabinose 100 nM, raw OD600 reference: median of DMSO wells 0.413, cell-free background 0.052.
[15] abbreviates: arabinose 10000000 nM, raw OD600 reference: median of DMSO wells […], cell-free background 0.052.

As for `C#C[C@]1(O)CC[C@H]2[C@@H]3CCC4=CC(=O)CC[C@]4(C)[C@H]3CC[C@@]21C` [Ethisterone], the growth in assay [1] was found to be 0.237 ± 0.0043; in assay [2] (setting [7]) it was 0.28 ± 0.01; in assay [2] (setting [8]) it was 0.2589 ± 0.0022; in assay [2] (setting [9]) it was 0.21 ± 0.015; in assay [2] (setting [10]), 0.172 ± 0.0021; in assay [2] (setting [11]), 0.1381 ± 0.001. For the same compound, the growth in assay [3] (setting [12]) turned out to be 0.344 ± 0.057; in assay [3] (setting [13]), 0.41 ± 0.063; in assay [4] (setting [14]) it was 0.408 ± 0.0092; in assay [4] (setting [15]) it was 0.39 ± 0.055.

`CN[C@@H]1C[C@@H](c2ccc(Cl)c(Cl)c2)c2ccccc21` [Indatraline hydrochloride]: the growth in assay [1] was determined as 0.0397 ± 0.00076; in assay [2] (setting [7]), 0.0417 ± 0.00046; in assay [2] (setting [8]), 0.0413 ± 0.00055; in assay [2] (setting [9]), 0.0425 ± 0.0013; in assay [2] (setting [10]) it was 0.03897 ± 0.00015; in assay [2] (setting [11]) it was 0.0445 ± 0.002. For the same compound, the growth in assay [3] (setting [12]) turned out to be 0.0513 ± 0.0011; in assay [3] (setting [13]), 0.0522 ± 0.0001; in assay [5], 0.0509 ± 0.0003; in assay [4] (setting [14]), 0.24 ± 0.15; in assay [4] (setting [15]), 0.0505 ± 0.00096.

For the compound `CCC(=O)O[C@@](Cc1ccccc1)(c1ccccc1)[C@@H](C)CN(C)C` [Levopropoxyphene napsylate], the growth amounted to 0.178 ± 0.0045 in assay [1]; 0.249 ± 0.005 in assay [2] (setting [7]); 0.283 ± 0.012 in assay [2] (setting [8]); 0.176 ± 0.014 in assay [2] (setting [9]); 0.1558 ± 0.001 in assay [2] (setting [10]); 0.15 ± 0.0048 in assay [2] (setting [11]). In addition, the growth in assay [3] (setting [12]) was 0.169 ± 0.019; in assay [3] (setting [13]), 0.388 ± 0.047; in assay [4] (setting [14]), 0.4145 ± 0.0027; in assay [4] (setting [15]) it was 0.323 ± 0.013.

Turning to `Oc1ccc2c3c1O[C@H]1[C@@H](O)CC[C@@]4(O)[C@@H](C2)N(CC2CCC2)CC[C@]314` [Nalbuphine hydrochloride], the growth in assay [1] amounted to 0.233 ± 0.0039; in assay [2] (setting [7]) it was 0.262 ± 0.028; in assay [2] (setting [8]) it was 0.2664 ± 0.0015; in assay [2] (setting [9]), 0.183 ± 0.024; in assay [2] (setting [10]), 0.1753 ± 0.0013; in assay [2] (setting [11]) it was 0.135 ± 0.0094. The growth in assay [3] (setting [12]) amounted to 0.381 ± 0.095; in assay [3] (setting [13]), 0.453 ± 0.036; in assay [4] (setting [14]), 0.4293 ± 0.0018; in assay [4] (setting [15]) it was 0.351 ± 0.015.

Turning to `CC(=O)O[C@H]1C[C@@H]2CC[C@@H]3[C@H](CC[C@@]4(C)[C@H]3C[C@H]([N+]3(C)CCCCC3)[C@@H]4OC(C)=O)[C@@]2(C)C[C@@H]1[N+]1(C)CCCCC1` [Pancuronium bromide], the growth in assay [1] amounted to 0.232 ± 0.0035; in assay [2] (setting [7]) it was 0.318 ± 0.0065; in assay [2] (setting [8]) it was 0.2563 ± 0.0013; in assay [2] (setting [9]), 0.194 ± 0.021; in assay [2] (setting [10]), 0.168 ± 0.0052; in assay [2] (setting [11]) it was 0.154 ± 0.0046. Further, the growth in assay [3] (setting [12]) is 0.242 ± 0.064; in assay [3] (setting [13]), 0.407 ± 0.014; in assay [4] (setting [14]) it was 0.421 ± 0.026; in assay [4] (setting [15]) it was 0.349 ± 0.019.

Turning to `CNCC(O)c1ccc(O)cc1` (racemic) [(+,-)-Synephrine], the growth in assay [1] was found to be 0.239 ± 0.0073; in assay [2] (setting [7]), 0.2963 ± 0.00035; in assay [2] (setting [8]), 0.267 ± 0.01; in assay [2] (setting [9]) it was 0.175 ± 0.012; in assay [2] (setting [10]), 0.198 ± 0.012; in assay [2] (setting [11]) it was 0.141 ± 0.0004. The growth in assay [3] (setting [12]) was 0.222 ± 0.018; in assay [3] (setting [13]), 0.322 ± 0.076; in assay [4] (setting [14]), 0.4195 ± 0.0029; in assay [4] (setting [15]), 0.325 ± 0.027.

For the compound `CN(C)C(=O)Oc1ccc[n+](C)c1` [Pyridostigmine iodide], the growth in assay [1] amounted to 0.248 ± 0.011; in assay [3] (setting [12]) it was 0.335 ± 0.049; in assay [3] (setting [13]), 0.434 ± 0.076; in assay [6] (arabinose induction (level): High, raw OD600 reference: median of DMSO wells […], cell-free background 0.041), 0.195 ± 0.017; in assay [6] (arabinose induction (level): Low, raw OD600 reference: median of DMSO wells 0.227, cell-free background 0.041) it was 0.221 ± 0.0064; in assay [4] (setting [14]) it was 0.404 ± 0.017. Also, the growth in assay [4] (setting [15]) stood at 0.355 ± 0.0089.

On to `C=C(C)[C@@H]1[C@H]2OC(=O)[C@@H]1[C@]1(O)C[C@H]3O[C@]34C(=O)O[C@H]2[C@]14C` [Picrotoxinin], for which the growth was 0.253 ± 0.0051 in assay [1]; 0.314 ± 0.023 in assay [2] (setting [7]); 0.2631 ± 0.002 in assay [2] (setting [8]); 0.215 ± 0.023 in assay [2] (setting [9]); 0.186 ± 0.0029 in assay [2] (setting [10]); 0.138 ± 0.0029 in assay [2] (setting [11]). Besides, the growth in assay [3] (setting [12]) turned out to be 0.343 ± 0.016; in assay [3] (setting [13]), 0.461 ± 0.003; in assay [4] (setting [14]), 0.401 ± 0.011; in assay [4] (setting [15]), 0.351 ± 0.0093.
